In the supplement of paper PMC10849652:
The full data set covers some 7,900 targets. This sample favours those with a hit. About 0.6% of all pairs of compound and target were hits. A number with no mark means an inactive call.

Columns and labels:
Assay in all cases: log2 fold change, soluble protein after heating vs DMSO (PISA); higher = thermal stabilisation; K562 cells, 10 uM, 30 min; active = over 0.2 and 3.5 SD of the protein, either way, in both replicates (recomputed)
[1] = molecular target: ZNF217 (UniProt O75362)
In short: (§1)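 Thermal stability values are relative to control samples and come from duplicates. They are expressed as log2 fold changes. For measurement, K562 cells (2×10^6 cells/mL) received 10 μM compound for 30 min, and aliquots were heated for 3 min over 48°C-58°C, pooled, and extracted at 4°C in PBS with 0.5% NP-40. Soluble protein, the supernatant after 21,000xg for 90 min, was quantified by TMTpro 16plex LC-MS/MS with equalised channel sums.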

[2] = molecular target: ZNF239 (UniProt Q16600)
In short: as §1

[3] = molecular target: ZNF277 (UniProt Q9NRM2)
In short: as §1

[4] = molecular target: ZNF511 isoform 1 (UniProt Q8NB15)
In short: as §1

[5] = molecular target: ZNF512 (UniProt Q96ME7)
In short: as §1

[6] = molecular target: ZNF579 (UniProt Q8NAF0)
In short: as §1

[7] = molecular target: ZNF609 (UniProt O15014)
In short: as §1

[8] = molecular target: ZNF622 (UniProt Q969S3)
In short: as §1

[9] = molecular target: ZRANB2 (UniProt O95218)
In short: as §1

[10] = molecular target: ZNF580 (UniProt Q9UK33)
In short: as §1

Chain of ZNF609 (O15014 whole entry, looked up): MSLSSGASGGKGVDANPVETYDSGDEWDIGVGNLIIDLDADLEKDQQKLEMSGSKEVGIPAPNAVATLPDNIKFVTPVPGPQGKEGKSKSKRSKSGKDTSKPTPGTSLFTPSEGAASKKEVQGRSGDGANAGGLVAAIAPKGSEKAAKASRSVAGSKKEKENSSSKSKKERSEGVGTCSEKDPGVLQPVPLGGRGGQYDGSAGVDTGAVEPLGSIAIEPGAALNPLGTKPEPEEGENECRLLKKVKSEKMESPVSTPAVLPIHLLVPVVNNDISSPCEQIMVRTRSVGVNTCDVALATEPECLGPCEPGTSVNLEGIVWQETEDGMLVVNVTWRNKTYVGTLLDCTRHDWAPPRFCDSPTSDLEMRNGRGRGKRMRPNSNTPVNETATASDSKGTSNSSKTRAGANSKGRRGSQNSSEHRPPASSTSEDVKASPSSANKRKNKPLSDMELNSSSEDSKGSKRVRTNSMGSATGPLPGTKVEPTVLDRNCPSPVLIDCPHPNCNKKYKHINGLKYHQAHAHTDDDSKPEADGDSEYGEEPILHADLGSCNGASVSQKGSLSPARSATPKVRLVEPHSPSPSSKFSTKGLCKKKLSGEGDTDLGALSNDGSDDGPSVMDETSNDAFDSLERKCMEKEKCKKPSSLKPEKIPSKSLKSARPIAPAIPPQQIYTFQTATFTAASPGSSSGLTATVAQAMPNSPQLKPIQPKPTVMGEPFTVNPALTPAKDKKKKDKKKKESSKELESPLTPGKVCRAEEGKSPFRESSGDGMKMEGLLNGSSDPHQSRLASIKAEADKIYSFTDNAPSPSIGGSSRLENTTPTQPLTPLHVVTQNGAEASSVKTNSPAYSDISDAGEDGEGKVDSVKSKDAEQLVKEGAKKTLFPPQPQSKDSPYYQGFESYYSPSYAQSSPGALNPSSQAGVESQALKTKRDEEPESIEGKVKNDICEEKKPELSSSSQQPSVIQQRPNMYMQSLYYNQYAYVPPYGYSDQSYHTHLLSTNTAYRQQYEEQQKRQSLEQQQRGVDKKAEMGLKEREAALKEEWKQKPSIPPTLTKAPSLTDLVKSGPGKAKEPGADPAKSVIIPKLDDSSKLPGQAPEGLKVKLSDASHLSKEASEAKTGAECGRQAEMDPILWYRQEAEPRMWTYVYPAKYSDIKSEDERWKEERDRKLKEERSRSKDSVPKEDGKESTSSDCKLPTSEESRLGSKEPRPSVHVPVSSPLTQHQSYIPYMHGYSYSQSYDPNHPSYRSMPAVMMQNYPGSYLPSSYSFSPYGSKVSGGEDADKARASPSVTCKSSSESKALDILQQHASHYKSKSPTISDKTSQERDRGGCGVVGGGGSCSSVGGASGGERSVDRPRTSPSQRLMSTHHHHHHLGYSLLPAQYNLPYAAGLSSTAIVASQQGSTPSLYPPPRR
Chain of ZNF580 (Q9UK33 whole entry, looked up): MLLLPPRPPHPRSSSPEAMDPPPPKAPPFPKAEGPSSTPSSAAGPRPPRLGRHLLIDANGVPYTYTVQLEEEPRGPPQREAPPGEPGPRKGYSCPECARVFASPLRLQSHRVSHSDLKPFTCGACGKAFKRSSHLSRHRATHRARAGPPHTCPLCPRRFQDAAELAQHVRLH
Chain of ZRANB2 (O95218 whole entry, looked up): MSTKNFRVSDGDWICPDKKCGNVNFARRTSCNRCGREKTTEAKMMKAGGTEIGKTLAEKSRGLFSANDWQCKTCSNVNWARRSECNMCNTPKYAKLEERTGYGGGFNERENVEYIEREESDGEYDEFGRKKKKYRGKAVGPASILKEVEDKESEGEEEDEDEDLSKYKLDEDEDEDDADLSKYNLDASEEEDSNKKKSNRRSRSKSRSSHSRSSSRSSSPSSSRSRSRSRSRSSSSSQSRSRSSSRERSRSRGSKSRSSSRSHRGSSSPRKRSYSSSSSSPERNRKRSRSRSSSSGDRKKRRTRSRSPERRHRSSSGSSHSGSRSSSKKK
Chain of ZNF512 (Q96ME7 whole entry, looked up): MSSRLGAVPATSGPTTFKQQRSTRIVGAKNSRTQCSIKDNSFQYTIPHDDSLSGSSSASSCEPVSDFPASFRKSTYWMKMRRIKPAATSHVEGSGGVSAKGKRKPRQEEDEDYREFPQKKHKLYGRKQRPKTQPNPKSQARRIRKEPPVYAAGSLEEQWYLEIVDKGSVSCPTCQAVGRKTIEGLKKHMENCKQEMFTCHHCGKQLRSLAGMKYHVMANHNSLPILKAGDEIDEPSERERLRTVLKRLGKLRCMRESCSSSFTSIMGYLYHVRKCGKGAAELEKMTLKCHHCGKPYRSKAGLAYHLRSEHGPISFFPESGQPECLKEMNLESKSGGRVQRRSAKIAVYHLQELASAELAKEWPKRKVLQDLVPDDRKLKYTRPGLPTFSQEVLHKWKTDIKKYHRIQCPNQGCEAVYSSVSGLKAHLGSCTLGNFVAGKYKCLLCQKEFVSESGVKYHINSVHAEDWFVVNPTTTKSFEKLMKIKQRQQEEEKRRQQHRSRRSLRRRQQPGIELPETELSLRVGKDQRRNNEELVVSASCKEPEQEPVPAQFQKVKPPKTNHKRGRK
Chain of ZNF511 isoform 1 (Q8NB15 whole entry, looked up, canonical isoform): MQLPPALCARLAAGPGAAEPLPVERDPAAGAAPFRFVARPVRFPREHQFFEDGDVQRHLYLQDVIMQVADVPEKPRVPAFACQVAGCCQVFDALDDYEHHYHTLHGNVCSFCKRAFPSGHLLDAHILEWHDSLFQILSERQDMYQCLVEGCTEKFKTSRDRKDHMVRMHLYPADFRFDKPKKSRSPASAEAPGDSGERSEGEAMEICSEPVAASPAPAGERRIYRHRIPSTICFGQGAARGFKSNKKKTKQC
Chain of ZNF239 (Q16600 whole entry, looked up): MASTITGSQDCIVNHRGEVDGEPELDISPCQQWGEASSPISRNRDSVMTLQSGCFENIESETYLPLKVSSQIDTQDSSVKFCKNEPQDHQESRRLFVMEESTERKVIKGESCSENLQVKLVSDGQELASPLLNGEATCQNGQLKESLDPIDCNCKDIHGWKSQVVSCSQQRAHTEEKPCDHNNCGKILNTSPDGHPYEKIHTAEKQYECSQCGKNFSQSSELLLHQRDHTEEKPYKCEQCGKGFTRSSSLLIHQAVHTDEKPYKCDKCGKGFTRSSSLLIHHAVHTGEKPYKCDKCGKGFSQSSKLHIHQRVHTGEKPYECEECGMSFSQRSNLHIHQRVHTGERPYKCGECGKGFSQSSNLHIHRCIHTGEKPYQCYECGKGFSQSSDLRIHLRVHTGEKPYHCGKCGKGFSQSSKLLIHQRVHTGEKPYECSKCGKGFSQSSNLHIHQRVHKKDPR
Chain of ZNF277 (Q9NRM2 whole entry, looked up): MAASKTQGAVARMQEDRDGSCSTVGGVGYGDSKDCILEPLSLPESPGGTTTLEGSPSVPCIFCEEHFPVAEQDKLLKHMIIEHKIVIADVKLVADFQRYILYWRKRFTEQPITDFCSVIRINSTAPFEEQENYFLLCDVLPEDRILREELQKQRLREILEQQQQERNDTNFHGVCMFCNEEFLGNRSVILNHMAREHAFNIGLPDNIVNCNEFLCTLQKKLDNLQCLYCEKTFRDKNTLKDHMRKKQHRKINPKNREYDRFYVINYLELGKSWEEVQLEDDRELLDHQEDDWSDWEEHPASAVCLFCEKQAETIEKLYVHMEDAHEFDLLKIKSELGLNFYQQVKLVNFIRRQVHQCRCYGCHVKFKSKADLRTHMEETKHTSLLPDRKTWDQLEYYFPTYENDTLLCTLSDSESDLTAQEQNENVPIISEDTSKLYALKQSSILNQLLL
Chain of ZNF622 (Q969S3 whole entry, looked up): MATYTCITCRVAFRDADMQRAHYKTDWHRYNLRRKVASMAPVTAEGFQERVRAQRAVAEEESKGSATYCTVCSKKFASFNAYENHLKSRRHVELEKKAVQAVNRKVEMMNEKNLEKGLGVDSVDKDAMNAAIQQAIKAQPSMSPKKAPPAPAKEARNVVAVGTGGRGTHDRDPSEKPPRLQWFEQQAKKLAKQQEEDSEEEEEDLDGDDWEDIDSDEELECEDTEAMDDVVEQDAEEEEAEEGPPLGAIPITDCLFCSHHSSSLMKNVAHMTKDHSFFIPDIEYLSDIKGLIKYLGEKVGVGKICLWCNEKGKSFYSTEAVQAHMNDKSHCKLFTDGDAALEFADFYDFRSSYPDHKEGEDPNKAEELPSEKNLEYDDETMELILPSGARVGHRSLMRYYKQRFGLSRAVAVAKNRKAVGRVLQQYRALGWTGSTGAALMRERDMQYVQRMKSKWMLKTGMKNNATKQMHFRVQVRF
Chain of ZNF579 (Q8NAF0 whole entry, looked up): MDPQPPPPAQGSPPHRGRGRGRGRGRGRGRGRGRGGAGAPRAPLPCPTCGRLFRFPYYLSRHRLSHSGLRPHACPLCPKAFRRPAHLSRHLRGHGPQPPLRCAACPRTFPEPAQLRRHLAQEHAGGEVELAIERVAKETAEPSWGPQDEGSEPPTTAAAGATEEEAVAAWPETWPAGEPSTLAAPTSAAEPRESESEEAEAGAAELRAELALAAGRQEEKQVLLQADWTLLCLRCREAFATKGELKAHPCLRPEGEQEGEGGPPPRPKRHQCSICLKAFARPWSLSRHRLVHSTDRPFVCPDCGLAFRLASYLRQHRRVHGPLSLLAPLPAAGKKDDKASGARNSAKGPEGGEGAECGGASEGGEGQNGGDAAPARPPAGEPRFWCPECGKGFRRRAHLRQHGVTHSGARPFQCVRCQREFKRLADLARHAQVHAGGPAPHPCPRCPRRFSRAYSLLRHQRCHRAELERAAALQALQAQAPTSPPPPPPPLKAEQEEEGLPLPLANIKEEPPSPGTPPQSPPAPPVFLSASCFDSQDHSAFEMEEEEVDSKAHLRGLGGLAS

Compound | log2 fold change [1] | log2 fold change [2] | log2 fold change [3] | log2 fold change [4] | log2 fold change [5] | log2 fold change [6] | log2 fold change [7] | log2 fold change [8] | log2 fold change [9] | log2 fold change [10]
O=C1NC(=O)C(c2cnc3ccccn23)=C1c1cn2c3c(cc(F)cc13)CN(C(=O)N1CCCCC1)CC2 | -0.102 | 0.082 | 0.124 | -0.095 | -0.023 | 0.038 | -0.571 (active) | 0.043 | 0.12 | –
C[C@@H](N)c1ccc(C(=O)Nc2ccnc3[nH]ccc23)cc1 | -0.013 | 0.022 | 0.315 | -0.105 | 0.45 | 0.102 | 0.033 | 0 | -0.043 | –
NC(=O)c1cnc(N[C@@H]2CCCC[C@@H]2N)nc1Nc1cccc(-n2nccn2)c1 | -0.053 | -0.092 | 0.067 | -0.066 | -0.005 | 0.067 | 0.015 | -0.002 | 0.002 | –
CCCc1cc(C)[nH]c(=O)c1CNC(=O)c1cc(-c2ccnc(N3CCN(C)CC3)c2)cc2c1cnn2C(C)C | 0.003 | -0.662 (active) | 0.154 | 0.08 | 0.363 | 0.058 | -0.003 | -0.01 | 0.028 | –
O=C1NC(=O)/C(=C\c2ccc3nccnc3c2)S1 | 0.007 | 0.065 | -0.108 | 0.017 | – | -0.07 | -0.006 | -0.004 | 0.051 | –
CCn1c(C(=O)N(C2CC2)C2CC2)cc2c3c(ncn3C)c(Nc3cc(C)n(C)n3)nc21 | -0.034 | 0.004 | -0.188 | – | 0.128 | 0.002 | 0.007 | 0.005 | 0.014 | –
CN(CCOc1ccc(C[C@@H]2SC(=O)NC2=O)cc1)c1ccccn1 (racemic) [rosiglitazone] | 0.047 | 0.17 | 0.011 | 0.085 | – | -0.021 | 0.027 | 0.027 | -0.055 | –
CNC(=O)c1ccc(Nc2ncc(C(F)(F)F)c(NCc3nccnc3N(C)S(C)(=O)=O)n2)cc1 [defactinib] | -0.145 | -0.014 | 0.161 | -0.128 | – | 0.019 | -0.046 | 0.057 | -0.046 | -0.099
CN1CCc2c(c3ccccc3n2Cc2ccc(C(=O)NO)cc2)C1 [Tubastatin A] | -0.086 | 0.091 | 0.275 | -0.089 | – | 0.095 | -0.126 | 0.018 | -0.032 | -0.08
CC[C@@H]1C(=O)N(C)c2cnc(Nc3ccc(C(=O)N[C@H]4CC[C@H](N5CCN(CC6CC6)CC5)CC4)cc3OC)nc2N1C(C)C [volasertib] | -0.007 | 0.084 | -0.017 | 0.007 | – | 0.098 | -0.328 | 0.138 | 0.1 | 0.025
CCN(CCCOc1ccc2c(Nc3cc(CC(=O)Nc4cccc(F)c4)[nH]n3)ncnc2c1)CCOP(=O)(O)O [barasertib] | 0.03 | -0.034 | 0.026 | -0.041 | – | 0.037 | 0.039 | -0.001 | -0.01 | –
Cn1cc(-c2ccc3nnc(C(F)(F)c4ccc5ncccc5c4)n3n2)cn1 | -0.01 | -0.102 | -0.064 | -0.132 | – | 0.002 | -0.286 | 0.024 | 0.036 | –
C#Cc1cccc(Nc2ncnc3cc(OCCOC)c(OCCOC)cc23)c1 [erlotinib] | 0.001 | -0.098 | 0.097 | – | -0.048 | -0.056 | 0.03 | 0.056 | 0.005 | –
COC(=O)[C@H](CCSC)NC(=O)c1ccc(NC[C@@H](N)CS)cc1-c1ccccc1 | -0.067 | 0.002 | -0.047 | -0.201 | – | -0.012 | 0.019 | 0.005 | 0.05 | -0.082
CN(C)CC(=O)Nc1ccc2[nH]c(=O)c3ccccc3c2c1 | 0.06 | -0.1 | -0.003 | 0.068 | – | -0.026 | 0.047 | -0.024 | -0.048 | 0.046
CC(C)C[C@@H](C=O)NC(=O)[C@H](CC(C)C)NC(=O)[C@H](CC(C)C)NC(=O)OCc1ccccc1 | 0.024 | 0.045 | 0.137 | 0.195 | – | -0.271 | 0.031 | -0.036 | -0.027 | –
COc1cc2nc(-c3cc(F)ccc3O)nc(N[C@@H]3CNC[C@H]3C(C)(C)O)c2cc1OC | -0.026 | 0.024 | 0.268 | -0.013 | – | 0.042 | 0.205 | 0.028 | -0.006 | 0.093
Cc1ccc(NC(=O)c2cccc(N(C)C)c2)cc1NC(=O)c1ccc(O)cc1 | 0.006 | 0.143 | -0.097 | 0.012 | – | -0.183 | 0.162 | -0.036 | -0.012 | –
Cc1ccc2c(=O)c3ccccc3n(CCCN)c2c1C | -0.142 | 0.011 | -0.126 | 0.17 | – | -0.168 | 0.205 | -0.285 (active) | -0.399 (active) | -0.196
CCCS(=O)(=O)Nc1ccc(F)c(C(=O)c2c[nH]c3ncc(-c4ccc(Cl)cc4)cc23)c1F [vemurafenib] | 0.044 | 0.004 | 0.063 | -0.087 | – | -0.157 | 0.025 | 0.012 | -0.014 | 0.042
CC(C)c1cnn2c(NCc3ccccc3)cc(NCCCCCCN)nc12 | -0.034 | 0.149 | -0.3 | – | 0.321 | 0.054 | -0.042 | -0.011 | 0.014 | –
CC(C)(C)Cn1c(N)nc2ccc(-c3[nH]c(C(C)(C)C)nc3-c3ccc(F)cc3)nc21 [ralimetinib] | -0.012 | -0.07 | 0.116 | 0.074 | – | 0.032 | -0.053 | -0.019 | -0.014 | –
NCC(=O)Nc1ccc(-n2nc(C(F)(F)F)cc2-c2ccc3c(ccc4ccccc43)c2)cc1 | -0.081 | -0.027 | -0.148 | -0.005 | – | 0.085 | -0.076 | -0.016 | 0.067 | -0.038
O=C(Nc1cccc(Nc2ncc(Br)c(NCCc3cnc[nH]3)n2)c1)N1CCCC1 | 0.01 | 0.001 | 0.034 | 0.072 | – | -0.377 (active) | -0.035 | 0.022 | -0.007 | 0.062
CNC(=O)c1ccccc1Nc1nc(Nc2ccc(N3CCOCC3)cc2OC)ncc1Cl | -0.029 | -0.055 | 0.009 | – | 0.151 | -0.019 | -0.057 | 0.045 | 0.002 | –
Oc1cc(-c2nc(-c3ccccc3)[nH]c2-c2ccncc2)ccc1Cl | -0.014 | 0.044 | -0.004 | 0.018 | – | -0.025 | 0.01 | 0.016 | -0.073 | –
CCN(CC)Cc1ccc2cc(COC(=O)Nc3ccc(C(=O)NO)cc3)ccc2c1 [givinostat] | 0.037 | -0.226 | 0.199 | – | 0.112 | 0.042 | 0.063 | -0.004 | -0.029 | –
